# From PubChem BioAssay
# Values joined by “and” are separate entries in the source; they are usually repeats but may differ in a detail not shown here. Equal values may be shown once. Records with an inconclusive call do not appear. Active and inactive are the calls of the source.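 Rule for the calls, unless noted: active = compound raises insulin release from rat beta cells at 5 mM glucose, no numeric limit stated; inactive = the rest.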
# How the values were obtained:
# [1] = Wnt pathway potentiators raising nuclear beta-catenin – imaging, WNT3A-conditioned medium, mouse C2C12, NPC library, primary screen (AID 1117326; in the data active = nuclear beta-catenin stimulation mostly above about 4.2%, no sharp cut-off; inactive = mostly below about 10%; note: reference of the scale not given here); settings: stronger effect = higher value
# [2] = stimulators of insulin release from INS-1E, primary screen, cell-based, 5 mM glucose, NPC library (AID 1117329); settings: rat INS-1E insulin secretion, at 10 µM, stronger effect = higher value; note: reference of the scale not given here
# [3] = growth inhibition of GSK3B-pretreated HCT116 cells – cell-based, CellTiter-Glo, 0.2 to 20 µM (AID 1117336;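 active = compounds lowering colon cancer cell viability after pretreatment blocking the GSK3B kinase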); settings: HCT116 viability after GSK3B inhibitor, at 20 µM, stronger effect = higher value
# [4] = inhibition of endothelial tube formation, primary screen, imaging, VEGF stimulated, CD31 staining, tube area, NPC library (AID 1117340;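 active = compound that reduces growth-factor-driven endothelial tube area in a mixed cell culture, no cutoff stated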); settings: VEGF-stimulated ADSC/ECFC co-culture, at 10 µM, stronger effect = higher value
# [5] = GLP1 release stimulators, primary, NCI-H716, NPC library (AID 1117341;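 active = compound raises GLP1 secretion from the human gut endocrine cells, with no numeric limit stated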; note: reference of the scale not given here); settings: NCI-H716 cells, at 10 µM, stronger effect = higher value
# [6] = HCT116 colon cancer cell growth inhibition, primary screen, CellTiter-Glo luminescence, NPC library (AID 1117342;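 active = compounds that lower survival of HCT116 colon cancer cells in the luminescence readout, no numeric limit stated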); settings: at 20 µM (top of the series)
# [7] = reduced SW480 viability measured with CellTiter-Glo, NPC library, primary (AID 1117343;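 active = compounds that lower viability of the colon cancer cells in the luminescence readout, with no numeric limit stated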); settings: CellTiter-Glo luminescence; at 20 µM (top of the series) unless noted
# [8] = NPC library primary testing for decreased DLD-1 cell viability via CellTiter-Glo (AID 1117346;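 active = compounds that lower survival of DLD-1 colon cancer cells in the luminescence readout, no cutoff given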); settings: DLD-1 viability, CellTiter-Glo luminescence; at 20 µM (top of the series)
# [9] = tested on: Aerobactin synthetase IucA (Klebsiella pneumoniae); assay: inhibition of K. pneumoniae IucA enzyme – biochemical, Tocris library, absorbance (AID 1345561; call rule not given here;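 note: 100% = enzyme without compound and 0% = no enzyme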); settings: purified IucA enzyme assay, absorbance (OD) read-out; stronger effect = lower value;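 tested at 8 µM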
# [10] = viability loss with induced miR-34 in A549 – imaging, A549 dox-inducible miR-34, nuclei and caspase counts, primary screen (AID 1347080;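 active = compounds whose cell count with miR-34 switched on is under 0.7 times the count with it off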); settings: A549 miR-34 inducible, Hoechst nuclei count, 48 h
# [11] = galactose survival enhancers in mitochondrial complex I cybrids – cell-based, galactose medium, ATP luminescence, primary screen (AID 1645843;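 active = z-score of at least 1.8 in each of two replicates, scored against plate mean and spread of sample wells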;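 note: positive z means more ATP and so rescue of galactose-driven cybrid death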); settings: complex I mutant cybrid cells, 72 h, stronger effect = higher value
# [12] = viability loss in pontine glioma line – cell-based, SU-DIPG-XVII, MIPE5.0, CellTiter-Glo, qHTS, dose response (AID 1347060; cut-off not given, nearly all actives have AC50 up to about 26 µM;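 for AC50: cells exposed to compound for 48 hours before viability readout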); settings: CellTiter-Glo ATP luminescence
# [13] = viability loss in pontine glioma line – cell-based, SU-DIPG-XIII, MIPE4.0, CellTiter-Glo, qHTS, dose response (AID 1347061; cut-off not given, nearly all actives have AC50 up to about 37 µM;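 note: cells exposed to compound for 48 hours before readout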); settings: CellTiter-Glo ATP luminescence
# [14] = viability loss in pontine glioma line – cell-based, JHH-DIPG-1, MIPE4.0, CellTiter-Glo, qHTS, dose response (AID 1347062; cut-off not given, nearly all actives have AC50 up to about 27 µM); settings: JHH-DIPG-1 viability, CellTiter-Glo ATP luminescence
# [15] = growth inhibition of DIPG cells – cell-based, MIPE5.0 library, qHTS (AID 1347068; cut-off not given, nearly all actives have IC50 up to about 30 µM;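 for IC50: cells exposed to compound for 48 hours before viability readout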); settings: SU-DIPG-XXV viability
# [16] = MELAS cybrid and Rieske KO viability enhancers – cell-based, MELAS cybrids, Rieske KO mouse fibroblasts, CellTiter-Glo, primary screen (AID 1508586;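 active = mean z-score across replicates of 1.96 or higher in either the MELAS or the Rieske mutant cell line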;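 note: z relative to plate mean and SD of compound and empty wells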); settings: low glucose
# [17] = P. berghei load reduction in hepatocytes – cell-based, HepG2, luciferase luminescence, HepG2 viability, primary screen (AID 624349; in the data active = parasite load remaining mostly below about 12%, no sharp cut-off; inactive = mostly above about 10%;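 note: 100% = mean of DMSO negative control wells on the same plate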); settings: P. berghei liver stage in HepG2, luciferase luminescence, concentration not given here; parasite load remaining: stronger effect = lower value; viability: measured here: HepG2 viability without parasites
# [18] = stronger effect = lower value, cell number ratio, induced over uninduced
# [19] = measured here: relative caspase fold change +Dox/-Dox
# [20] = measured here: total cells with miR-34 induction, stronger effect = lower value
# [21] = measured here: total cells without miR-34 induction
# [22] = MELAS cybrid survival, CellTiter-Glo 48 h, stronger effect = higher value
# [23] = Rieske KO mouse fibroblast survival, CellTiter-Glo 72 h
smiles,measurement,setting,value
COP(=O)(OC)OC(c1ccc(Cl)cc1)P(=O)(OC)OC (centres undefined),nuclear beta-catenin stimulation,[1]; at 10 µM,-1.5% (inactive)
same,nuclear beta-catenin stimulation,"[1]; stimulation, at 2 µM",1.2%
same,insulin secretion stimulation,[2],1.8% (inactive)
same,viability decrease,[3],-3.65% (inactive)
same,tube area decrease,[4],-20.8% (inactive)
same,GLP1 secretion stimulation,[5],1.3% (inactive)
same,inhibition of viability,[6],-20.4% (inactive)
same,viability decrease (inhibition),[7],-1% (inactive)
same,viability decrease (inhibition),[8],1.6% (inactive)
same,remaining activity,[9],122% (inactive)
same,fold change,[10]; [18],0.979 (inactive)
same,fold change,[10]; [19],1.41
same,cell count,[10]; [20],8810
same,cell count,[10]; [21],8990
same,z-score,[11],-0.085 (inactive)
C[C@@H](NCCCc1cccc(C(F)(F)F)c1)c1cccc2ccccc12,nuclear beta-catenin stimulation,[1]; at 10 µM,35.9% (inactive)
same,nuclear beta-catenin stimulation,"[1]; stimulation, at 2 µM",-0.4%
same,insulin secretion stimulation,[2],0.2% (inactive)
same,viability decrease,[3],101% (active)
same,tube area decrease,[4],99.6% (active)
same,GLP1 secretion stimulation,[5],20.5% (active)
same,inhibition of viability,[6],102% (active)
same,viability decrease (inhibition),[7],123% (active)
same,viability decrease (inhibition),[8],104% (active)
same,AC50,[12],16.6 µM (active)
same,outcome,[13],inactive
same,outcome,[14],inactive
same,IC50,[15],20.9 µM (active)
same,fold change,[10]; [18],0.971 (inactive)
same,fold change,[10]; [19],0.761
same,cell count,[10]; [20],5970
same,cell count,[10]; [21],6150
same,z-score,[16]; [22],-0.442 (inactive)
same,z-score,[16]; [23],0.442
CCN[C@H]1C[C@H](C)S(=O)(=O)c2sc(S(N)(=O)=O)cc21,parasite load remaining,[17],70.8% (inactive) and 54% (inactive)
same,viability,[17],73% and 119%
same,nuclear beta-catenin stimulation,[1]; at 10 µM,0.6% (inactive)
same,nuclear beta-catenin stimulation,"[1]; stimulation, at 2 µM",1.7%
same,insulin secretion stimulation,[2],2.65% (inactive)
same,viability decrease,[3],10.3% (inactive)
same,tube area decrease,[4],-2.8% (inactive)
same,GLP1 secretion stimulation,[5],2.1% (inactive)
same,inhibition of viability,[6],4.1% (inactive)
same,viability decrease (inhibition),[7],-12.1% (inactive)
same,viability decrease (inhibition),[8],3.2% (inactive)
same,outcome,[12],inactive
same,outcome,[13],inactive
same,outcome,[14],inactive
same,outcome,[15],inactive
same,fold change,[10]; [18],0.888 (inactive) and 0.89 (inactive)
same,fold change,[10]; [19],0.692 and 0.631
same,cell count,[10]; [20],8830 and 9540
same,cell count,[10]; [21],9940 and 10700
same,z-score,[16]; [22],-0.0417 (inactive) and -1.04 (inactive)
same,z-score,[16]; [23],-0.635 and -0.666
same,z-score,[11],0.255 (inactive)
Nc1ccn(C2CO[C@H](CO)O2)c(=O)n1 (some centres undefined),nuclear beta-catenin stimulation,[1]; at 10 µM,1.3% (inactive)
same,nuclear beta-catenin stimulation,"[1]; stimulation, at 2 µM",0.3%
same,insulin secretion stimulation,[2],2% (inactive)
same,viability decrease,[3],-8.3% (inactive)
same,tube area decrease,[4],7.2% (inactive)
same,GLP1 secretion stimulation,[5],0.5% (inactive)
same,inhibition of viability,[6],4.2% (inactive)
same,viability decrease (inhibition),[7],-18.8% (inactive)
same,viability decrease (inhibition),[8],3.7% (inactive)
same,outcome,[12],inactive
same,outcome,[13],inactive
same,outcome,[14],inactive
same,outcome,[15],inactive
CNCCC(Oc1ccccc1OC)c1ccccc1 (centres undefined),parasite load remaining,[17],99.2% (inactive) and 34.1% (inactive)
same,viability,[17],99.6% and 98.5%
same,nuclear beta-catenin stimulation,[1]; at 10 µM,-0.2% (inactive)
same,nuclear beta-catenin stimulation,"[1]; stimulation, at 2 µM",0.5%
same,insulin secretion stimulation,[2],8% (inactive)
same,viability decrease,[3],-108% (inactive)
same,tube area decrease,[4],0.4% (inactive)
same,GLP1 secretion stimulation,[5],1.3% (inactive)
same,inhibition of viability,[6],1.93% (inactive)
same,viability decrease (inhibition),[7],16.6% (inactive)
same,viability decrease (inhibition),[8],-38.2% (inactive)
same,remaining activity,[9],107% (inactive)
same,z-score,[16]; [22],-0.579 (inactive) and 0.865 (inactive)
same,z-score,[16]; [23],-0.0039 and 1.57
same,z-score,[11],-0.245 (inactive) and -0.495 (inactive) and 0.12 (inactive)
